Reference: PubChem BioAssay (NCI)
Values joined by “and” are separate entries in the source; they are usually repeats but may differ in a detail not shown here. Identical values can stand only once. Compounds without any hit were thinned out: in the full panel of roughly 83,000, 20% have a hit.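 Testing used 96-well plates and a 48-hour single-concentration exposure. Example: -40 means 40% of the starting cells died.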 Unmarked numbers belong to inactive results. Active and inactive are the calls of the source.

System: A498 renal
Assay: NCI-60 one-dose screen, 48 h (100 = growth as untreated, 0 = no growth, -100 = all killed)
Settings: 10 µM
Experimental: Growth inhibition of the A498 human tumor cell line is measured as a screen for anti-cancer activity. Cells are grown in 96 well plates and exposed to the test compound for 48 hours. Compounds are tested at a single concentration, which is 10^-5 M for most compounds. The reported endpoint is percent growth (GI% or GIPRCNT), where numbers from 0 - 100% represent growth inhibition, and numbers from -100% - 0 represent cell death. For example, a value of 40 represents 60% growth inhibition. A value of 0 means no net growth occurred over the course of the experiment. A value of -40 indicates 40% of cells at the beginning of the experiment died by the end of the experiment. A value of -100 means all cells are dead at the end of the experiment.
NCI-60 Human Tumor Cell Lines Screen was performed using the standard one-dose NCI protocol, which is described in more detail at https://dtp.cancer.gov/discovery_development/nci-60/default.htm.
Compounds with GIPRCNT values below 10 were considered active. Activity score was based on GIPRCNT using the following formula: […]
Score is 0 for GIPRCNT values of 100 or above, 50 for GIPRCNT values of 0, and 100 for GIPRCNT values of -100.

| SMILES | growth |
| --- | --- |
| CC(=O)/C=C/c1ccc(N(CCO)Cc2ccc(C(C)(C)C)cc2)cc1 | 78.6% |
| COc1ccc(C(=O)/C=C/c2ccc(OCc3ccc(Cl)cc3)cc2)cc1OC | 85.5% |

Same assay, conditions: 10 µM unless noted

| SMILES | growth |
| --- | --- |
| O=C1CCCCN1CCCCC#Cc1cccc(C#Cc2cccnc2)c1 | 84.3% |
| CCCN1C(=O)/C(=c2\sc3n(c2=O)C2C(NN=3)N(CC)C(=O)N2CC)c2ccccc21 (stereo not given) | 5.22% (active) |
| O=C1OCC2=C1C(c1cccc(C(F)(F)F)c1)c1cc3c(cc1N2CCO)CCC3 (stereo not given) | 1.23% (active) |
| CC(=NCc1ccccc1)c1ccc(O)cc1O | 100% |
| Cn1cc(-c2csc(-c3c[nH]c4ccc(F)cc34)n2)c2cnccc21 | 74.8% |
| Cc1ccc(/C=C(\C#N)c2cc3ccccc3[nH]2)cc1 | 57.2% |
| C=C(CN1CC=CCC1)[C@@H]1CC[C@]2(COC(C)=O)CC[C@]3(C)[C@H](CC[C@@H]4[C@@]5(C)CC[C@H](O)C(C)(C)[C@@H]5CC[C@]43C)[C@@H]12 | 116% |
| CC(=O)N1N=C(c2ccc(F)cc2)CC1c1sc(N(C)Cc2ccccc2)nc1Cl (stereo not given) | 104% |
| CC/C(=C(/c1ccc(Cl)cc1)c1ccc(OCCN2CCOCC2)cc1)c1ccccc1 | 99.7% |
| Cn1cc(C2=C(c3cccc4ccccc34)C(=O)NC2=O)c2cc(Br)ccc21 | 69.8% |
| N=C(N)c1ccc(-c2ccc(-c3ccc(Cl)c(Cl)c3)s2)cc1 | 86.7% |
| Cc1ccc(-c2nc(C#N)c(S(=O)(=O)N(C)C)o2)cc1 | 77% |
| BrC1=C(Br)C(Br)(Br)C(Br)=C1Br | 109% |
| O=C(NNC(=S)Nc1ccccc1)c1ccncc1 | 124% |
| OCc1cc(CN2CCCCC2)c(O)c2ncccc12 | 91.8% |
| COC(=O)c1c2c(c(C)[n+]([O-])c1C)C(=O)C(NCCN1CCOCC1)=CC2=O | 129% |
| COc1cc(NS(=O)(=O)C(C)C)cc(-c2cc(-c3ccc(N4CCNCC4)cc3)cnc2N)c1 | 75.3% |
| CCOC(=O)C1=C(C)NC(=O)NC1c1c(Cl)n(-c2ccccc2)c2ccccc12 (stereo not given) | 78.2% |

| SMILES | growth |
| --- | --- |
| O=C(CCCCCCCCC(=O)N/N=C\c1ccccc1O)N/N=C\c1ccccc1O | 46.5% |
| O=C1/C(=C/c2cn(-c3ccccc3)nc2-c2ccccc2)SC(=S)N1c1ccccc1 | 91.1% |
| CCCc1cc(C(N)=S)ccn1 | 125% |
| COc1ccc(-c2cc(-c3cccnc3)nc3sc4c(Cl)nnnc4c23)cc1OC | 88.1% |
| Cn1ccnc1CN1CCSC(C(=O)Nc2ccccc2)C1 (stereo not given) | 97% |
| C=C[C@]1(C)C=C2CC[C@@H]3C(C)(C)C(=O)CC[C@@]3(C)[C@@H]2CC1 | 90.6% |
| CCC(=C(c1ccc(OCCCN(C)C)cc1)c1ccc(OCCCN(C)C)cc1)c1ccc(Cl)cc1 | -86.3% (active) |
| O=C1C(=C(O)c2ccccc2)C(=O)c2ccccc21 | 123% |
| CNC(=O)c1cc(Oc2ccc3nc(NC(=O)Nc4ccc(C(F)(F)F)cc4)sc3c2)ccn1 | 98.8% |
| COc1ccc(Oc2nc(Nc3ccc(N4CCOCC4)cc3)ncc2NC(=O)c2cc(OC)cc(OC)c2)cc1 | 8.34% (active) |
| O=c1oc2c(Br)cc(Br)cc2cc1-c1cc(-c2ccc(-c3cc(-c4cc5cc(Br)cc(Br)c5oc4=O)nc(-c4cc5cc(Br)cc(Br)c5oc4=O)c3)cc2)cc(-c2cc3cc(Br)cc(Br)c3oc2=O)n1 | 95.9% |
| Clc1ccc(CNc2ccc3nc(CCC4CCCCC4)[nH]c3c2)cc1 | 45.8% |
| Nc1ccc(S(=O)(=O)c2ccc(N)cc2)cc1 | 103% and 106% |
| COc1ccc(C(c2cc(OC)c(OC)c(OC)c2)n2ccnc2)cc1O (stereo not given) | 8.04% (active) |
| O=C(Nc1ccccc1C(=O)N/N=C(\c1ccccc1)c1ccccn1)c1ccccc1 | 16.5% |
| O=C1C=C(Nc2ccccc2)c2ncccc2C1=O | -87.5% (active) |
| O=C(Nc1ccc2ccccc2c1)c1cc2ccccc2cc1O | 90.4% |
| CCCO/N=C/c1ccccn1 | 101% and 117% |

Same assay, conditions: 100 µM

| SMILES | growth |
| --- | --- |
| CC(=O)/C=C/c1ccc(N(CCO)Cc2ccc(C(C)(C)C)cc2)cc1 | -98.3% (active) |
| COc1ccc(C(=O)/C=C/c2ccc(OCc3ccc(Cl)cc3)cc2)cc1OC | -33.3% (active) |
